Assay outcomes (PubChem BioAssay)
This is a sample that favours compounds with a hit; in the whole collection about 3.6% have one here.
Mdm2 MdmX PPI: disrupts the human Mdm2-MdmX interaction; hit rate 3% among 330,000; SaOS-2 split-luciferase Mdm2/MdmX complementation, luminescence; inhibition, % at 8 µM; O15151+Q00987;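 active = inhibition of at least 50% at 8 µM in the primary screen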
Target sequence (O15151 whole entry, looked up): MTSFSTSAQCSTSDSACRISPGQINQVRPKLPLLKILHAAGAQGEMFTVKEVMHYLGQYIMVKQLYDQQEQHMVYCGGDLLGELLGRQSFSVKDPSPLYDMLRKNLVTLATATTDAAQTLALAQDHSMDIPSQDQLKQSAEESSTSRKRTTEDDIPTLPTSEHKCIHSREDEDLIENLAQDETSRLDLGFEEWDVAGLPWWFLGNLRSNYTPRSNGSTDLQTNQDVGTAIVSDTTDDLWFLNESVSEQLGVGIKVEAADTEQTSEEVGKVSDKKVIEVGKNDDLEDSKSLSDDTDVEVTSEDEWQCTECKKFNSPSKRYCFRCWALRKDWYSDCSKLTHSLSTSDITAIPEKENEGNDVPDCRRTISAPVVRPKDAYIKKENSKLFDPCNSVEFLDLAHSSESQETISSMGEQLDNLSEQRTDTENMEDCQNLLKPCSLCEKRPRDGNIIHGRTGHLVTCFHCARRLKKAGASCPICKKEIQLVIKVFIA
Target sequence (Q00987 whole entry, looked up): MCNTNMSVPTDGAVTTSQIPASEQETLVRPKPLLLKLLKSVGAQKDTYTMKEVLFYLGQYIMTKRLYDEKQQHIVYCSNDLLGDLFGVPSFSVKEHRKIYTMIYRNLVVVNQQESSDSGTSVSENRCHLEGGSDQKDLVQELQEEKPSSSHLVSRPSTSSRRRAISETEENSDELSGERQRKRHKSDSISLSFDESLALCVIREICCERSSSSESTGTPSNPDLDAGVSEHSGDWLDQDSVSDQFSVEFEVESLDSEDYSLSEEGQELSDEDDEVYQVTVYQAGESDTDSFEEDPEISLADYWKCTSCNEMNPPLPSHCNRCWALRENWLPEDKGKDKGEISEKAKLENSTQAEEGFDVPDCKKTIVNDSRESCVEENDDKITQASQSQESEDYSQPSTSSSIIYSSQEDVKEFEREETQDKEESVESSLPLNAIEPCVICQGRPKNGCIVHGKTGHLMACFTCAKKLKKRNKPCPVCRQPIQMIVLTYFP
KKLEB cytotox: CF airway cell cytotoxicity counter-screen; AID 602141; activity change (cytotoxicity), % at 5 µM; hit rate 0.36% among 360,000; KKLEB CF airway cells viability, ATPlite luminescence, overnight; hits give low values; cells stimulated with P. aeruginosa culture filtrate;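 active = corrected activity change at or below -50% at 5 µM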
CF NFkB inh: cystic fibrosis NF-kB activation inhibition; hit rate 0.86% among 360,000; inhibition, % at 5 µM; AID 588850; KKLEB NF-kB-GFP reporter, PAF-induced, GFP fluorescence overnight;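 active = at least 50% inhibition at 5 µM, scaled per plate between neutral and stimulator controls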;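 note: PAF is a Pseudomonas aeruginosa culture filtrate used as stimulus; plate controls were PAF-stimulated DMSO wells for no effect and unstimulated DMSO wells for full effect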
LGR2 antag: Drosophila LGR2 receptor signaling inhibition. HEK293 LGR2, CRE-luciferase, bursicon-stimulated, 4 h. inhibition, % at 9.99 µM. hit rate 0.35% among 380,000. AID 720647;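 active = drop in luminescence signal, shown as inhibition above about 50% in the replicate tests, limit read from the data, passing the limit was not always enough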;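 note: agonist challenge used bursicon conditioned medium at about half maximal strength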
HSP90 inh: inhibitors of HSP90 luciferase refolding in rabbit reticulocyte lysate; luciferase refolding luminescence, 3 h; inhibition, % at 5.6 µM; hit rate 0.91% among 290,000; AID 1789;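 active = inhibition above the screen-wide mean plus 3 SD, computed separately per campaign, cut at about 16% in these data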;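 note: 0% = DMSO wells and 100% = 60 µM geldanamycin wells; inhibitors lower the luminescence because luciferase stays unfolded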
Peg3 promoter: Peg3 promoter activity inhibition; inhibition, % at 20 µM; HeLa PEG-Prom luciferase reporter, luminescence, overnight; hit rate 1.7% among 360,000; AID 588405;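 active = inhibition of at least 50% at 20 µM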
Mdm2 MdmX conf: human Mdm2/MdmX binding inhibition, confirmed | luminescent assay | shares compounds with Mdm2 MdmX PPI | hit rate 55% among 10,000 | AID 489028 | inhibition, % at 8 µM; in the data active = inhibition above about 40%
Full FLuc ctr: counter-screen for Mdm2/MdmX inhibitors: full-length luciferase. shares compounds with Mdm2 MdmX PPI. SaOS-2 full-length luciferase counterscreen, luminescence. inhibition, % at 8 µM. hit rate 77% among 6,200. AID 504607;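 active = mean inhibition at 8 µM reaching about 37%, which flags the compound as non-specific, limit read from the data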;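 note: p53-null SaOS-2 cells with luciferase driven by a doxycycline-inducible promoter; compound on cells about two nights before reading with doxycycline added after day one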
* hit, by the source's call; . = no result shown.

SMILES	Mdm2 MdmX PPI	KKLEB cytotox	CF NFkB inh	LGR2 antag	HSP90 inh	Peg3 promoter	Mdm2 MdmX conf	Full FLuc ctr
NC1=NC(=Nc2ccc(Cl)cc2)c2ccccc21	55.0*	-3.8	4.1	-17.1	-4.0	-11.7	-12.2	.
Cc1n[nH]c(=S)n1/N=C/c1ccccc1OCc1ccc(Cl)cc1Cl	52.6*	2.2	-2.2	2.2	-2.3	-23.8	10.8	.
O=C(NCc1ccncn1)[C@H]1[C@H](CO)[C@H]2Cn3c(ccc(-c4ccc(F)cc4)c3=O)[C@H]2N1CC1CC1	.	.	.	-14.4	.	.	.	.
O=[N+]([O-])c1cc(-c2nc(-c3ccncc3)no2)ccc1Cl	99.0*	13.5	-27.6	-8.5	3.4	104.6*	81.1*	23.3
Cc1ccc(C(=O)NC2c3ccccc3-c3ccccc32)cc1	59.1*	-24.1	32.8	-12.9	1.1	12.7	58.1*	53.5*
C[C@@H]1CCCCO[C@H](CN(C)C(=O)Nc2cccc3ccccc23)[C@H](C)CN([C@H](C)CO)C(=O)c2cc(NS(=O)(=O)c3ccc(F)cc3)ccc2O1	.	.	.	-3.1	.	.	.	.
C[C@@H]1CN([C@@H](C)CO)C(=O)c2cc(C#CC3(O)CCCC3)cnc2O[C@H]1CN(C)C(=O)Cc1ccncc1	.	.	.	-2.2	.	.	.	.
CC(=O)N(\C=C/C=C/C=C1\Sc2ccccc2C1=O)c1ccccc1	80.6*	10.8	-8.7	-15.3	-2.1	-16.8	14.8	.
CO[C@@H]1CN(C)C(=O)c2ccc(NS(=O)(=O)CC(F)(F)F)cc2OC[C@H](C)N(Cc2cccnc2)C[C@H]1C	.	.	.	-5.0	.	.	.	.
Cc1ccc(Cl)cc1N1CCN(C(=O)c2cc3c(=O)[nH]c4ccccc4c3n2C)CC1	71.0*	-13.7	27.4	64.5*	1.1	56.4*	91.5*	78.8*
O=C(O)C1=C(C2CCCCC2)C(=O)c2ccccc21	.	17.2	-34.3	-5.4	.	9.5	.	.
Cc1sc2ncnc(N3CCC(C(=O)Nc4ccc(Cl)c(Cl)c4)CC3)c2c1C	41.4	0.9	13.3	-0.7	.	14.2	.	.
Cc1[nH]c2ccccc2c1/C=C/c1nc2ccccc2c(=O)n1-c1cccc([N+](=O)[O-])c1	69.6*	5.0	-13.5	11.4	1.2	45.5	16.9	.
O=C(C[C@@H]1C=C[C@H](NC(=O)Nc2cc(F)ccc2F)[C@H](CO)O1)NCc1ccccn1	.	.	.	-20.7	.	.	.	.
Cc1nc(NC(=O)CC(C)C)sc1-c1csc(Nc2ccc(Cl)cc2Cl)n1	-2.3	-8.2	30.4	-7.1	2.1	-21.9	.	.
O=C1c2ccccc2-c2onc3ccc(NCc4ccco4)c1c23	58.0*	8.2	-114.1	.	2.2	-6.2	25.2	.
COc1ccc(C(CCNCc2ccc(OC(C)C)cc2)c2ccccc2OC)cc1 (stereo not drawn)	87.0*	-26.4	6.9	0.2	4.1	101.9*	30.8	81.9*
COc1ccc(C(=O)NNC(=O)c2cc3ccccc3cc2O)cc1	50.4*	14.0	-13.9	7.7	.	-2.9	38.8	.
C[C@@H]1CCCCO[C@H](CN(C)C(=O)NC2CCCCC2)[C@@H](C)CN([C@H](C)CO)C(=O)c2cc(NC(=O)Cc3ccccc3)ccc2O1	.	.	.	3.1	.	.	.	.
Nc1nn(-c2cccc(F)n2)cc1-c1ccc(Cl)cc1	-133.7	-16.0	-20.8	-1.5	3.3	-175.5	.	.
Cc1cccc(-c2cc3nc(C)cc(NCCCN(C)C)n3n2)c1	64.7*	-9.8	-19.8	.	-1.4	-10.4	19.6	.
CC(=O)Nc1ccc(Oc2sc(C(=O)c3ccccc3)c(N)c2C#N)cc1	61.5*	-33.5	40.9	.	1.7	29.1	29.1	78.1*
COc1ccccc1Nc1c2c(nc3ccccc13)CCC2	55.7*	-7.4	2.4	7.7	-0.2	25.6	52.7*	58.2*
O=C(NCc1cccc(F)c1)[C@@H]1[C@@H](CO)[C@@H]2Cn3c(ccc(-c4ccccc4)c3=O)[C@H]1N2CC1CC1	.	.	.	-5.2	.	.	.	.
C[C@H]1CN([C@@H](C)CO)C(=O)c2cccc(NC(=O)Nc3ccc(F)cc3)c2O[C@@H]1CN(C)Cc1ccc(Oc2ccccc2)cc1	.	.	.	7.8	.	.	.	.
SMILES	Mdm2 MdmX PPI	KKLEB cytotox	CF NFkB inh	LGR2 antag	HSP90 inh	Peg3 promoter	Mdm2 MdmX conf	Full FLuc ctr
O=C1[C@H]2[C@@H](c3ccc(F)cc3)N3C(=O)N(c4ccc(Br)cc4)C(=O)[C@@]3(Cc3ccc(Cl)cc3)[C@H]2C(=O)N1C1CCCCC1	85.2*	-3.3	14.4	10.2	0.0	14.1	93.5*	27.8
CCOC(=O)c1sc(NC(=O)c2cc(-c3ccccc3C)nc3ccccc23)c(C#N)c1C	97.1*	-35.0	47.5	.	-3.7	42.2	92.2*	32.4
CC1(c2ccccc2)ON(c2ccccc2C(F)(F)F)C1=O (stereo not drawn)	46.3	.	.	.	.	.	.	.
CN1C(=O)NC(c2ccccc2)(C(F)(F)F)S/C1=C(/C#N)c1nnc(N2CCOCC2)n1-c1ccccc1 (stereo not drawn)	50.2*	-12.6	13.7	9.3	1.3	0.5	18.1	.
C[C@H](CO)N1C[C@H](C)[C@@H](CN(C)S(=O)(=O)c2ccccc2)Oc2ccc(NC(=O)C3CC3)cc2CC1=O	.	.	.	7.3	.	.	.	.
O=C(c1ccco1)N1CCCN(C(=O)c2ccco2)CC1	-16.1	0.3	9.4	.	-4.7	8.1	.	.
O=C(NCC(c1cccs1)N1CCOCC1)c1cn(-c2ccccc2)nc1-c1ccc(Cl)cc1 (stereo not drawn)	63.0*	-10.1	-65.5	1.3	.	17.8	24.8	.
O=C(NNc1nc2ccc(Cl)cc2s1)c1cc(-c2cccs2)nc2ccccc12	52.7*	-18.9	37.5	.	0.0	87.1*	62.0*	61.0*
O=C(Nc1cccnc1Cl)c1cc(-c2ccc(O)cc2)on1	-19.4	6.2	-13.5	-11.9	-6.1	-204.5	.	.
Cc1noc(C)c1S(=O)(=O)Nc1ccc2c(c1)C(=O)N([C@@H](C)CO)C[C@@H](C)[C@@H](CN(C)S(=O)(=O)c1ccccc1)OCCCC[C@@H](C)O2	.	.	.	3.9	.	.	.	.
C[C@H]1CN([C@@H](C)CO)C(=O)Cc2cc(NC(=O)C3CC3)ccc2O[C@@H]1CN(C)CC1CC1	.	.	.	-23.3	.	.	.	.
O=C(CN(c1cccc(C(F)(F)F)c1)S(=O)(=O)c1ccc(Cl)c([N+](=O)[O-])c1)NCc1ccccc1Cl	73.0*	-2.2	-10.3	1.8	-1.2	100.8*	32.0	102.7*
COc1ccc(NC(=O)N(C)C[C@@H]2Oc3ccc(NC(=O)Nc4c(C)noc4C)cc3CC(=O)N([C@@H](C)CO)C[C@H]2C)cc1	.	.	.	2.6	.	.	.	.
COc1cc(Nc2c3c(nc4ccccc24)CCCC3)cc(OC)c1OC	68.3*	-6.0	-31.5	11.0	-5.0	2.4	63.6*	76.5*
Cc1ccc(-n2c(C)c([N+](=O)[O-])c3ccc(O)c(CN(C)C)c32)cc1	85.1*	-18.5	82.3*	.	1.0	16.1	80.0*	54.3*
Cc1noc(C)c1S(=O)(=O)Nc1ccc2c(c1)C(=O)N([C@@H](C)CO)C[C@@H](C)[C@H](CN(C)Cc1ccc(C(F)(F)F)cc1)OCCCC[C@@H](C)O2	.	.	.	20.4	.	.	.	.
